Source: PubChem (The Scripps Research Institute Molecular Screening Center)
PLCg1 inh – blocks human PLC-gamma1 enzyme activity | P19174 | purified PLC-gamma1, fluorogenic substrate, fluorescence | inhibition, % at 12.2 µM | 370,000 compounds, 0.84% hits | AID 720700
ADAM17 inh – inhibits human ADAM17; 370,000 compounds, 0.83% hits; P78536; AID 720648; inhibition, % at 6.95 µM; recombinant ADAM17, EDANS/DABCYL FRET peptide cleavage;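 active = inhibition above the mean of compounds lying between control limits plus 3 SD, set per campaign, cut at about 8.5% in these data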
PLCb3 inh – PLC-beta3 (human) inhibition, primary screen | AID 720704 | inhibition, % at 12.2 µM | 370,000 compounds, 0.18% hits | Purified PLC-beta3, fluorogenic substrate, fluorescence; in the data active = inhibition above about 11%
ADAM10 inh – inhibits human ADAM10; O14672; recombinant ADAM10, EDANS/DABCYL FRET peptide cleavage, 3 h; inhibition, % at 7 µM; 370,000 compounds, 0.62% hits; AID 720582;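 active = inhibition above a per-campaign cutoff equal to the mean of compounds falling between control-based bounds plus 3 SD, cut at about 20% in these data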
proKLK7 act – activates the human kallikrein-7 zymogen; P49862; purified proKLK7, EDANS-DABCYL substrate fluorescence; 100% is mature enzyme control, 0% vehicle; activation, % at 7 µM; 370,000 compounds, 0.9% hits; AID 652039;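 active = activation above the mean of all tested compounds plus 3 SD, computed per campaign excluding outliers beyond control limits, cut at about 13% in these data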
Target sequence (P49862 whole entry, looked up): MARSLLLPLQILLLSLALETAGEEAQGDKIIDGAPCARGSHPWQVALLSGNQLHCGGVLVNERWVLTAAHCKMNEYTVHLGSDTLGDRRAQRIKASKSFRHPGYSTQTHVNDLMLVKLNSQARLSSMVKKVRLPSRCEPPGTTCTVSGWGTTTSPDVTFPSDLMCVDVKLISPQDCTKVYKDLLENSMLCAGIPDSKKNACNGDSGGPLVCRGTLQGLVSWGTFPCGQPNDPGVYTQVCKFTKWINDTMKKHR
PLCg1 ctr – counter-screen for PLC-beta3 inhibitors: inhibitors of human PLC-gamma1. purified PLC-gamma1, fluorogenic substrate, fluorescence. shares compounds with PLCg1 inh. 3,300 compounds, 3.1% hits. AID 743258. inhibition, % at 12.3 µM
PLCbeta3 conf – human PLC-beta3 inhibition, confirmation; shares compounds with PLCg1 inh; purified PLC-beta3, fluorogenic substrate fluorescence; inhibition, % at 12.3 µM; 3,300 compounds, 1% hits; AID 743261; in the data active = inhibition above about 11%
Large screens that a line does not name were inactive (follow-up assays come after a bar, where shown). Shown are actives, neighbours in structure and some others; about 2.9% of the full set was active somewhere. Rule as the data show it, unless noted: active = inhibition above about 9.5%; inactive = the rest.

O=C(NC1CCCC1)C(c1ccccc1)N(C(=O)c1ccco1)C1CCCC1 (stereo not drawn)	PLCg1 inh 9.9 | PLCg1 ctr inactive | PLCbeta3 conf inactive
CN(c1ccccc1C(=O)Nc1cccc([N+](=O)[O-])c1)S(=O)(=O)c1ccccc1	none
CSCC[C@H](NC(=O)c1ccc2ccccc2c1)C(=O)N1CCC2(CC1)NCCc1[nH]cnc12	none
O=C(NC1CCCCN(Cc2cccc(C(F)(F)F)c2)C1=O)C1C2CC3CC(C2)CC1C3 (stereo not drawn)	none
COc1ccc(N(CC(=O)NC2CC3CCC2C3)S(=O)(=O)c2ccc(C)cc2)cc1Cl (stereo not drawn)	none
COc1ccc(-c2nc3ccccn3c2C=O)cc1	none
COc1ccc(C(=O)CSc2nnc(-c3n[nH]c4c3CCC4)n2N)cc1OC	none
CCOC(=O)c1ncn2c1C(=O)OC2(C)C	PLCg1 inh 15 | PLCg1 ctr inactive | PLCbeta3 conf inactive
CC(C)(C)C(=O)CSc1nccc(=O)[nH]1	PLCg1 inh 10 | PLCg1 ctr inactive | PLCbeta3 conf inactive
CCOC(=O)N1C(=O)C[C@](Sc2ccc(OC)cc2)(C(=O)N2CCOCC2)[C@H]1c1ccc(OC)cc1	none
C[C@H](CO)N1C[C@H](C)[C@@H](CN(C)S(=O)(=O)c2ccc3c(c2)OCCCO3)OCc2cn(nn2)CCCC1=O	PLCg1 inh 9.5 | PLCg1 ctr inactive | PLCbeta3 conf inactive
CCN1CCCCC(NC(=O)COCc2ccccc2)C1=O (stereo not drawn)	none
CC(C)OC(=O)CSc1nc2c(c(C3CC=CCC3)c1C#N)CCC2 (stereo not drawn)	PLCg1 inh 9.6 | PLCg1 ctr inactive | PLCbeta3 conf inactive
Cc1ccc(S(=O)(=O)N2CCOCC2)cc1C(=O)N1C(=O)c2cccc(N)c2C1=O	none
CCOc1ccc(CO/N=C/c2c(C)[nH]c(=O)[nH]c2=O)cc1	PLCg1 inh 13 | PLCg1 ctr inactive | PLCbeta3 conf inactive
CCOP(=O)(OCC)C(NC(=O)Nc1ccccc1)C(N)=O (stereo not drawn)	PLCb3 inh 11 | PLCg1 ctr inactive | PLCbeta3 conf inactive
CC(=O)N(C)c1ccc(OCC(O)COc2ccc(N(C)C(C)=O)cc2)cc1	none
COc1ccc(-c2noc3c2-c2nc(-c4ccc(Br)cc4)sc2CC3)cc1	PLCg1 inh 14.0 | PLCg1 ctr inactive | PLCbeta3 conf inactive
COC(=O)[C@@H](NC(=O)Nc1ccc2c(c1)OCCO2)C(C)C	PLCg1 inh 10 | PLCg1 ctr inactive | PLCbeta3 conf inactive
CCC(C)NC(=O)CSc1nc2c(sc3ccccc32)c(=O)n1CCCN1CCOCC1 (stereo not drawn)	PLCg1 inh 9.9 | PLCg1 ctr inactive | PLCbeta3 conf inactive
Clc1ccc2ncc(-c3nnnn3-c3ccccc3)c(-c3ccccc3)c2c1	none
S=c1nc(C23CC4CC(CC(C4)C2)C3)[nH][nH]1	PLCg1 inh 12 | PLCg1 ctr inactive | PLCbeta3 conf inactive
CC(=O)c1ccc(N2CCN(C(=O)c3ccc(Br)cc3)CC2)c(F)c1	PLCb3 inh 12 | PLCg1 ctr inactive | PLCbeta3 conf inactive
Cc1nn(-c2ccccc2)c(N)c1N=Nc1cccnc1	PLCb3 inh 11 | PLCg1 ctr inactive | PLCbeta3 conf inactive
COC1=C[C@H](C(=O)NCCOC(C)=O)[C@H](C)[C@@H](c2ccccc2)CC1=O	none
Cc1ccccc1N/N=C/c1sc(=O)n(Cc2cccc(C(=O)O)c2)c1Cl	none
COc1ccc(C(=O)Oc2ccc(C(C)=O)cc2)c(OC)c1	PLCg1 inh 10 | PLCg1 ctr inactive | PLCbeta3 conf inactive
O=C(O)CN1C(=O)C2C3CCC(C3)C2C1=O (stereo not drawn)	PLCg1 inh 14 | PLCg1 ctr inactive | PLCbeta3 conf inactive
CC(C)(C)N1Cc2nnn(Cc3ccccc3)c2-c2cc(F)ccc2S1(=O)=O	none
Cc1cc(=O)oc2c(C)c(OCC(=O)N3CCN(C(=O)C4COc5ccccc5O4)CC3)ccc12 (stereo not drawn)	none
O=C(C1CCCN(S(=O)(=O)c2cccc3nonc23)C1)N1CCN(c2ccccc2Cl)CC1 (stereo not drawn)	PLCg1 inh 14 | PLCg1 ctr inactive | PLCbeta3 conf inactive
Cc1cccc(Cn2cc(COC(=O)Nc3ccc(F)cc3)nn2)c1	none
COC(=O)c1c(NC(C)=O)sc2c1CCCC2	none
